Screening data deposited in PubChem BioAssay by Corson Lab, School of Medicine, Indiana University.
FECH block = blocks human mitochondrial ferrochelatase activity; P22830; purified FECH, Ni-mesoporphyrin absorbance 550 nm; calls only at 10 µM (by protocol); 20,000 tested, 3.3% active;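 active = enzyme reaction rate more than 3 SD below the solvent-only control wells on the same plate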;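 also: lower slope than DMSO wells means FECH inhibition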
Target sequence (P22830 whole entry, looked up): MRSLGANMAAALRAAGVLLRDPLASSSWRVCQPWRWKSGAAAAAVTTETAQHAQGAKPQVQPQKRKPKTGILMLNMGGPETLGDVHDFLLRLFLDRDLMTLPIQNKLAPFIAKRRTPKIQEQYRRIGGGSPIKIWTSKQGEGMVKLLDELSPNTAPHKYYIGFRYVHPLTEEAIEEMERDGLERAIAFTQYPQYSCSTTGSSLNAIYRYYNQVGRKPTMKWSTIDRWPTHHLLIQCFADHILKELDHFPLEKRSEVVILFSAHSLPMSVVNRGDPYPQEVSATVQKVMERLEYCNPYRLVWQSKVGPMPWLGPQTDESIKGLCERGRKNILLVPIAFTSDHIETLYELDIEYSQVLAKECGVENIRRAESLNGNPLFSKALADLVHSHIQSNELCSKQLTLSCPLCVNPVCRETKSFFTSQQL
Active calls of the source: *; i = inactive; + = active, no number. The entries come from a sample that favours hits as a whole.

SMILES	FECH block
Cc1c(Cl)cccc1NCc1nc2nc(C(C)C)cc(=O)n2[nH]1	+
Cc1ccc(C(C)NC(=O)CN2CCC(O)(Cn3ccnc3)CC2)cc1 (stereo not given)	i
O=C(NCc1cc(=O)[nH]cn1)c1cccc2ccnn12	i
OCCn1ccnc1-c1ncc[nH]1	i
CCCc1nc(N2CCC(N3CCCC(C(=O)N4CCN(C)CC4)C3)CC2)no1 (stereo not given)	i
Cc1ccc(C(=O)N(Cc2nc3nc(C)cc(C)n3n2)c2ccc(Cl)cc2)cc1	i
Cc1ccc(N2C(=O)N(Cc3ccc(C(C)(C)C)cc3)c3ccccc3S2(=O)=O)cc1F	i
CCc1cn[nH]c1C1CCN(CC(=O)O)CC1	i
Cc1ccc(-n2c(CN3CCN(S(=O)(=O)c4ccc(F)cc4)CC3)nc3cccnc32)cc1	i
Cc1nc2ncnn2c(Sc2ccccc2NC(=O)c2ccc(Cl)cc2)c1C	i
Cc1ccn2c(=O)cc(COc3cccc(NC(=O)c4cccs4)c3)nc2c1	i
CSCc1noc(CNC2CCN(c3cccc(C)c3C)CC2)n1	i
CC(C)(C)c1ccc(-c2nc3nc(CN4CCCCC4)cc(=O)n3[nH]2)cc1	i
O=S(=O)(c1ccc(F)cc1)N1CCN(Cc2nc3cccnc3n2-c2cccc(F)c2)CC1	i
CCC1=C(c2ccc(OC)cc2)S(=O)(=O)N(CC(=O)Nc2ccc(F)cc2F)C1=O	i
COc1ccccc1-n1cc(C(=O)NCCc2cnc[nH]2)cn1	i
Fc1ccc(N2CCN(c3nc(Nc4ccc(Cl)cc4)c4cnn(-c5ccccc5)c4n3)CC2)cc1	i
O=C(CN1N=C(c2ccccc2)c2ccccc2S1(=O)=O)Nc1cccc(Cl)c1	+
Cc1ccc(C)c(S(=O)(=O)N2CCN(c3cc(-c4cccc(F)c4)ncn3)CC2)c1	i
Cc1cccnc1CC(C)NC(=O)c1n[nH]c(=O)c2ccccc12 (stereo not given)	i
O=C(Nc1ccc(Br)cc1F)N1CCC(n2cnc3cccnc32)CC1	+
CCNC(=O)C1CCN(CC(=O)Nc2cc(OC)cc(OC)c2)C1 (stereo not given)	i
Cc1ccc(Cn2c(=O)n(CCc3ccccn3)c3ncc(C(=O)O)cc32)cc1C	i
O=C(NCCn1c(-c2ccncc2)nc2cccnc21)Nc1ccccc1Br	i
Cc1cc(C)n2nc(CN(C(=O)c3ccccc3C)c3cccc(Cl)c3)nc2n1	i
SMILES	FECH block
COc1ccc(CNc2nc3nc(CN4CCC(C)CC4)cc(=O)n3[nH]2)cc1	i
CCn1c(C2CCN(S(=O)(=O)c3ccc(C)c(C)c3)CC2)n[nH]c1=O	i
CCc1ccccc1-c1c(-c2ccccc2)ncn1CCC(=O)OC	i
CCc1cccc(N2C(=O)N(CC(=O)NC3CCCCC3)c3ccccc3S2(=O)=O)c1	i
CN(C)c1nc2ncnc(SCC(=O)Nc3ccc(F)cc3F)c2s1	i
COc1ccccc1OCC(C)n1cnc(-c2ccccc2)c1C1CC1 (stereo not given)	i
Cc1ccc(-c2nc3cccnc3n2CCNS(=O)(=O)c2ccc(C)c(C)c2)cc1	+
Cc1cc2nc(COc3ccc(Cl)cc3NC(=O)C3CCCCC3)cc(=O)n2o1	i
COCC1(Cn2cnc(-c3ccccc3)c2-c2cccc3cnccc23)CC1	+
CCc1c(C(=O)N(C)CCn2ccnc2C)[nH]c2ccccc12	i
O=C(CN1c2ccc(Br)cc2-c2ccccc2S1(=O)=O)NC1CC1	+
Cc1cccc(CN2CCCN(CC(=O)Nc3ccc(C)c(F)c3)S2(=O)=O)c1	i
CCCc1cc(Sc2ccc(NC(=O)Nc3cccc(OC)c3)cc2)n2ncnc2n1	+
Cc1ccccc1Cn1cc(C(=O)Nc2ccc(S(N)(=O)=O)cc2)ccc1=O	i
COc1ccc(N2C(=O)CCS2(=O)=O)cc1S(=O)(=O)NCCc1cccs1	i
CN1CCCC1CCNS(=O)(=O)NCc1ccccc1 (stereo not given)	i
O=C(CCC(=O)N1CCc2cc(S(=O)(=O)NCc3ccco3)ccc21)N1CCOCC1	i
Cc1ccc(N(Cc2nc3nc(C)cc(C)n3n2)C(=O)c2ccco2)cc1	i
COc1ccc(N2C(=O)CCS2(=O)=O)cc1S(=O)(=O)Nc1c(C)cc(C)cc1Cl	i
CCCc1nc2nc[nH]n2c(=O)c1NC(=O)Nc1cc(C)ccc1OC	i
COc1ccc2nc(NC(=O)CCCc3nc4cccnc4n3Cc3ccc(F)cc3)sc2c1	i
CCc1ccc(C2=C(C)C(=O)N(CC(=O)Nc3cc(C)ccc3OC)S2(=O)=O)cc1	i
